MCF10A rerep: DNA re-replication induction in MCF 10a cells; MCF 10A DNA re-replication, Hoechst nuclear intensity, 48 h; Potency, µM (titrated, usually from 46.1 µM), actives largely listed as activators; actives 2.9% (n = 350,000); AID 624296; note: nearly all actives have a fitted effect of over 50% in size
PTAP TSG101 blk: blocks PTAP/TSG101 interaction to inhibit HIV-1 budding; Q99816; Fluorescence polarization, FITC-PTAP peptide / Tsg101 binding; Potency, µM (doses to about 115 µM), actives largely listed as inhibitors; 340,000 tested, under 10 active; AID 493005; active = well fitted inhibition curve with a large enough effect in the main read-out, with a control signal flat, not every such curve was filed as active; inconclusive = small, poorly fitted or top-dose-only effect, or effect the other way, or a change in a side signal; inactive = no such curve, though single readings can be large or run the other way
Target sequence (Q99816 whole entry, looked up): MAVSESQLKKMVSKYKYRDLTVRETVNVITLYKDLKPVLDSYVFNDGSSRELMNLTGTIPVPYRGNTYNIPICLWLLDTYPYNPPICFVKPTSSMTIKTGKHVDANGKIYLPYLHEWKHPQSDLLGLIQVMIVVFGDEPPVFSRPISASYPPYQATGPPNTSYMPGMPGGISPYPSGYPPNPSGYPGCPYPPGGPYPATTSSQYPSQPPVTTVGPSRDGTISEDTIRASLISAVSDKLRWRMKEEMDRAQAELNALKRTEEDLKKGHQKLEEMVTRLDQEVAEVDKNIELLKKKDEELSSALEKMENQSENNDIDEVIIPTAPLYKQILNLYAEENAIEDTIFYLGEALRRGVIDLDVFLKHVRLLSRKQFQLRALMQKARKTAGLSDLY
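Fluorescence polarization binding of Tsg101 binding domain (10 uM final) to FITC-labeled PTAP peptide (50 nM final) in HEPES pH 7.5 buffer with NaCl, Tween 20, EDTA, TCEP. Compounds added before peptide; binding 20 min at RT.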
RGS4 inhibitor: human RGS4 inhibition; P49798; Transcreener GDP fluorescence polarization, RGS4-accelerated GTP hydrolysis; actives 0.039% (n = 390,000); AID 504845; Potency, µM (series often up to 114 µM), usual class: inhibitors; note: nearly all actives have a fitted effect of over 75% in size
Target sequence (P49798 whole entry, looked up): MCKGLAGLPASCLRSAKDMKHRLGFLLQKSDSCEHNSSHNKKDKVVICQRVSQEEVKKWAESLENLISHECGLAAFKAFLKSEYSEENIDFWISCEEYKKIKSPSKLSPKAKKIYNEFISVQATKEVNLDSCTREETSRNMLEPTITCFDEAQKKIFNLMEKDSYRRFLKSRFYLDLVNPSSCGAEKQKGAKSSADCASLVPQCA
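MLSMR compounds (23 nl, pin-transferred) preincubated 10 min at room temperature with a 500nM (2x) first reagent, then RGS4 at 900nM (2x) plus Transcreener GDP mix added; fluorescence polarization (620/688 nm) read before and after 90 min at 30 °C.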
KB-V1 cytotox: KB-V1 MDR subline cytotoxicity | KB-V1 MDR cells viability, CellTiter-Glo, 72 h | Potency, µM (titrated, usually from 46.1 µM), hits mostly cytotoxic | actives 3.4% (n = 400,000) | AID 1347076; note: nearly all actives have a fitted effect of over 60% in size
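Readout: CellTiter-Glo luminescence, 10 min after addition. Cells: KB-V1 MDR subline, 72 h at 37 degrees C with compound. Analysis: corrected, normalized data fitted to concentration-effect curves.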
KB-3-1 cytotox: kills parental KB-3-1 adenocarcinoma cells | KB-3-1 viability, CellTiter-Glo ATP luminescence, 72 h | Potency, µM (titrated, usually from 46.1 µM), usual class: cytotoxic | actives 1.4% (n = 400,000); note: nearly all actives have a fitted effect of over 60% in size
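Parental KB-3-1 viability, qHTS format: 72 h compound exposure, 37 °C; CellTiter-Glo; media-only wells and DMSO plates as controls; concentration-effect fits on corrected data.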
SW480 rereplic: inducers of DNA re-replication in SW480 colon cancer cells; SW480 DNA re-replication, Hoechst DNA content imaging, 48 h; Potency, µM (top dose mostly 46.1 µM), actives largely listed as activators; actives 1.8% (n = 340,000); AID 624297; note: nearly all actives have a fitted effect of over 55% in size
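Readout is total intensity of Hoechst-stained nuclei, excited at 405 nm and collected at 500-530 nm. Compound treatment lasted 48 hr at 37 C in 5% CO2 before staining.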
Each line names hits and unclear results; the compound was inactive in the other large screens. Rows were chosen to be rich in hits. Some 6.6% of all compounds tested hit in one or more screens of this group. Unless noted, calls come from the whole dose curve; as a rule, active = well fitted curve in the direction sought with a large enough effect; inconclusive = small, poorly fitted or top-dose-only effect, or another doubt; inactive = no such curve, though single readings can be large; an effect the other way counts as inactive or inconclusive.

CCCCOc1ccc(-c2nnn(CC(=O)NCCc3c[nH]c4ccccc34)n2)cc1	MCF10A rerep inconclusive, KB-V1 cytotox 16.4µM
CN(CC(=O)Nc1cccc(F)c1)CC(=O)Nc1cccc(S(=O)(=O)N2CCCCCC2)c1	KB-V1 cytotox 18µM, KB-3-1 cytotox inconclusive
COc1ccc(CN(Cc2ccco2)C(=O)COc2ccccc2OC)cc1	none (no result: MCF10A rerep, PTAP TSG101 blk, KB-V1 cytotox, KB-3-1 cytotox, SW480 rereplic)
COc1ccc2nc(-c3ccccc3)[nH]c(=O)c2c1	none
Cc1ccc(CNc2ccc3c(c2)ncn3C)cc1	none
CN(C)S(=O)(=O)c1cccc(NC(=O)c2cccc(NS(=O)(=O)c3ccccc3)c2)c1	KB-V1 cytotox inconclusive, KB-3-1 cytotox 12µM
COc1ccc(CCN(C)Cc2cccc3ccccc23)cc1OC	MCF10A rerep inconclusive
CCC1(c2ccc(Cl)cc2)NC(=O)N(CC(=O)NC2CCCCCC2)C1=O (stereo unspecified)	none
CCn1cc(C(=O)NCCN(CC(C)C)CC(C)C)c(=O)c2cc(S(=O)(=O)N(C)C3CCCCC3)ccc21	none (no result: MCF10A rerep, PTAP TSG101 blk, SW480 rereplic)
CC(C)(C)C1CCc2c(sc(NC(=O)c3ccncc3)c2C(N)=O)C1 (stereo unspecified)	KB-V1 cytotox 12µM
CNCc1ccccc1Sc1cccc2ccccc12	MCF10A rerep inconclusive, KB-V1 cytotox 14.6µM, KB-3-1 cytotox inconclusive, SW480 rereplic inconclusive
CCOc1ccccc1NC(=O)Cn1ncc2c(=O)oc3ccc(C)cc3c21	KB-V1 cytotox inconclusive (no result: MCF10A rerep, PTAP TSG101 blk, SW480 rereplic)
CCCCOC(=O)c1ccc(NC(=O)c2cc3c(=O)n4cccc(C)c4nc3n2C)cc1	none (no result: MCF10A rerep, PTAP TSG101 blk, KB-V1 cytotox, KB-3-1 cytotox, SW480 rereplic)
Cc1ccc(-n2c(C)cc(C(=O)COc3c(CO)cc(F)cc3CO)c2C)cc1C	MCF10A rerep inconclusive, KB-V1 cytotox 7.31µM
COc1ccc(CNc2ccc3c(c2)ncn3C)cc1OC	KB-V1 cytotox inconclusive, KB-3-1 cytotox inconclusive, SW480 rereplic 10µM
O=C(Nc1ccc(Cl)cn1)c1ccc(COc2ccccc2Br)o1	MCF10A rerep inconclusive, KB-V1 cytotox inconclusive
CC(NC(=O)CN(c1ccc(Cl)cc1Cl)S(=O)(=O)c1ccccc1)c1ccccc1 (stereo unspecified)	none (no result: MCF10A rerep, PTAP TSG101 blk, SW480 rereplic)
NC1=CC(=O)C(=O)c2ccccc21	MCF10A rerep inconclusive, KB-V1 cytotox inconclusive, SW480 rereplic inconclusive
C(#Cc1ccccc1)C[N+]1(CC#Cc2cccc3ccccc23)CCCC1	MCF10A rerep inconclusive, KB-3-1 cytotox 16µM
CC(CCO)Nc1nc2c(c(=O)n(C)c(=O)n2C)n1Cc1ccc(Br)cc1 (stereo unspecified)	none (no result: MCF10A rerep, PTAP TSG101 blk, SW480 rereplic)
CCCc1c(C)c2ccc(O)c(CN3CCN(c4ccc(F)cc4)CC3)c2oc1=O	none (no result: MCF10A rerep, PTAP TSG101 blk, SW480 rereplic)
CC1CCc2nc(-c3cc4ccc(O)cc4oc3=O)sc2C1 (stereo unspecified)	KB-3-1 cytotox inconclusive (no result: MCF10A rerep, PTAP TSG101 blk, SW480 rereplic)
Cn1nc(-c2ccccc2)c(CSc2ccccc2Cl)c1Cl	MCF10A rerep 7.3µM, KB-V1 cytotox 12µM, KB-3-1 cytotox inconclusive, SW480 rereplic 5.8µM
COc1ccc(N2CCN(C(=O)c3cccc(N4C(=O)C5C6C=CC(C6)C5C4=O)c3)CC2)cc1 (stereo unspecified)	none
O=C(c1ccc(Oc2ccc(C(F)(F)F)cn2)cc1)N1CCN(c2ccccc2)CC1	KB-V1 cytotox 21µM, KB-3-1 cytotox inconclusive
CC(C)[C@H](NC(=O)c1ccccc1)C(=O)OCC(=O)N1CCc2ccccc2C1	KB-V1 cytotox 9.2µM
Cc1ccccc1Nc1nc(N)c(C(=O)c2ccccc2Cl)s1	none (no result: MCF10A rerep, PTAP TSG101 blk, KB-V1 cytotox, KB-3-1 cytotox, SW480 rereplic)
Cc1ccc(CN2C(=O)CN(C3CCCCCC3)C(=O)C2c2ccc(F)cc2)cc1 (stereo unspecified)	none (no result: MCF10A rerep, PTAP TSG101 blk, KB-V1 cytotox, KB-3-1 cytotox, SW480 rereplic)
c1coc(-c2nn3c(Cn4nnc5ccccc54)nnc3s2)c1	MCF10A rerep inconclusive, KB-V1 cytotox 13µM
COc1cc(OC)c2c(-c3cccc(-c4ccc(OC)c(F)c4)c3)cc(=O)oc2c1	MCF10A rerep inconclusive, KB-3-1 cytotox 0.92µM, SW480 rereplic 1.5µM
COC(=O)c1sccc1NC(=O)c1cc2c(s1)CCCC2	MCF10A rerep inconclusive, KB-V1 cytotox 15µM
Cc1ccc(NC(=O)CN(C)C(=O)CSc2ccc3c(c2)OCCO3)cc1	none
Cc1ccc(C)c(OCC(O)CN2CCN(CCN3C(=O)c4cccc5cccc(c45)C3=O)CC2)c1 (stereo unspecified)	MCF10A rerep inconclusive, KB-V1 cytotox inconclusive, KB-3-1 cytotox 16µM, SW480 rereplic inconclusive
C=C[C@]1(C)C=C2C(=O)[C@@]3(O)OC(=O)[C@@]4(CCCC(C)(C)[C@H]34)[C@@]2(O)CC1	KB-V1 cytotox inconclusive, KB-3-1 cytotox 4.6µM (no result: MCF10A rerep, PTAP TSG101 blk, RGS4 inhibitor, SW480 rereplic)

Source: PubChem (National Center for Advancing Translational Sciences (NCATS))
